Laboratory results as given in PubChem BioAssay (NCATS).
Records with an inconclusive call do not appear. The source made the active and inactive calls. Unless noted, the call rests on the fitted dose curve; in most records, active means well fitted curve in the direction sought with a large enough effect; inconclusive means small, poorly fitted or top-dose-only effect, or another doubt; inactive means no such curve, though single readings can be large; an effect the other way counts as inactive or inconclusive.

Key:
[1] = biological target: Glutathione peroxidase 1 (Homo sapiens) (UniProt P07203); test: Primary qHTS Assay for Inhibitors of Recombinant Selenoprotein Glutathione Peroxidase 1 (GPX1) (AID 1845191); further: nearly all actives have a fitted effect of over 65% in size; further: potency means the concentration at half of the fitted maximal effect; on activity, negative = inhibition: on the % scale 0 is the no-effect control and ±100 the full control effect
Chain of Glutathione peroxidase 1 (Homo sapiens) (P07203 whole entry, looked up): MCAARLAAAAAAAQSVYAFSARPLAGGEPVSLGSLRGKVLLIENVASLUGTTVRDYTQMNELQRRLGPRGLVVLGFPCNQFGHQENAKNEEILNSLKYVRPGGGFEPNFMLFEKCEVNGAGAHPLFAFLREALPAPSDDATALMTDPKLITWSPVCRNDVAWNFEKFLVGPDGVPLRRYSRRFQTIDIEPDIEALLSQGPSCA
In short: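 GR-coupled assay: compounds preincubated 30 min at room temperature with GPX1, then reaction started with CHP; final 10 nM GPX1, 1 mM GSH, 0.5 mM CHP, 0.5 mM NADPH, 100 nM GR, 0.01% BSA, pH 7.5 Tris buffer. NADPH fluorescence (340/450 nm) read at 0 and 15 min.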

[2] = biological target: Phospholipid hydroperoxide glutathione peroxidase GPX4 (Homo sapiens) (UniProt P36969); test: Primary qHTS Assay for Inhibitors of Recombinant Selenoprotein Glutathione Peroxidase 4 (GPX4) (AID 1845192); further: nearly all actives have a fitted effect of over 65% in size; further: potency means the concentration at half of the fitted maximal effect
Chain of Phospholipid hydroperoxide glutathione peroxidase GPX4 (Homo sapiens) (P36969 whole entry, looked up): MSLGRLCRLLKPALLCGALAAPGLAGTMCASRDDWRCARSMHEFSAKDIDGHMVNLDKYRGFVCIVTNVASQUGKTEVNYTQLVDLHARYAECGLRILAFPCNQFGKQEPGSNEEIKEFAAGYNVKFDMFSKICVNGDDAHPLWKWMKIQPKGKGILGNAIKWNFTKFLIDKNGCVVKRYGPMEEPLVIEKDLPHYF
In short: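 GR-coupled assay: recombinant GPX4 preincubated 30 min with compound at room temperature; final 200 nM GPX4, 1 mM GSH, 0.5 mM cumene hydroperoxide, 0.5 mM NADPH, 100 nM GR, 0.01% BSA, pH 7.5 Tris. NADPH fluorescence (340/450 nm) read at 0 and 15 min.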

[3] = HepG2 viability counterscreen (readout 1: protease activity) against the NCATS DSHEA and TCM libraries (AID 1794841);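 further: cells exposed to compounds for about 24 h before the protease read; 0% is about no effect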
In short: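 HepG2 cells, 1,000/well, attached ~4 h, then exposed ~24 h at 37C to substances. Protease activity read by fluorescence of 25 uM GF-AFC (Ex/Em 380/510 nm) after 30 min; ATP then by CellTiter-Glo luminescence.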

[4] = biological target: Cytochrome P450 2C9 (Homo sapiens) (UniProt P11712); test: qHTS for inhibitors of CYP2C9 against the NCATS DSHEA and TCM libraries (AID 1919973); further: potency means the concentration at half of the fitted maximal effect
Chain of Cytochrome P450 2C9 (Homo sapiens) (P11712 whole entry, looked up): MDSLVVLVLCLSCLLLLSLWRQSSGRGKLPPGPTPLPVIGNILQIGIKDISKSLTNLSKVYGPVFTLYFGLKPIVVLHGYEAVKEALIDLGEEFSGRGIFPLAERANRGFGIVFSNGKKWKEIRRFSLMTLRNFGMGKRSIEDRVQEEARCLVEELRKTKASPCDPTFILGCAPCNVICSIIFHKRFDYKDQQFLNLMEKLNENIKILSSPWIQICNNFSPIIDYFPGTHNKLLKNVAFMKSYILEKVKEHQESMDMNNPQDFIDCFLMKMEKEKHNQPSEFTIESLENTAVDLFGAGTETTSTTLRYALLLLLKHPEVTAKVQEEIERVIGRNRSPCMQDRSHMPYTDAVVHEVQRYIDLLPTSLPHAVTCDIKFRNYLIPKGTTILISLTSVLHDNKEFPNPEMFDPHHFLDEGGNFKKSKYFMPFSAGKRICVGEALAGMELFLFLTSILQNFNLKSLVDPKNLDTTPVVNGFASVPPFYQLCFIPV
In short: (§1)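 Light output from converted D-luciferin reports remaining CYP activity. Compounds preincubate with enzyme and substrate for 15 min; NADPH regeneration (1x final) runs the reaction for 30-45 min.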

[5] = biological target: Cytochrome P450 2C19 (Homo sapiens) (UniProt P33261); test: qHTS for inhibitors of CYP2C19 against the NCATS DSHEA and TCM libraries (AID 1919974);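 further: luminescence from luciferin released by CYP2C19 oxidation of a pro-luciferin substrate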; further: potency means the concentration at half of the fitted maximal effect
Chain of Cytochrome P450 2C19 (Homo sapiens) (P33261 whole entry, looked up): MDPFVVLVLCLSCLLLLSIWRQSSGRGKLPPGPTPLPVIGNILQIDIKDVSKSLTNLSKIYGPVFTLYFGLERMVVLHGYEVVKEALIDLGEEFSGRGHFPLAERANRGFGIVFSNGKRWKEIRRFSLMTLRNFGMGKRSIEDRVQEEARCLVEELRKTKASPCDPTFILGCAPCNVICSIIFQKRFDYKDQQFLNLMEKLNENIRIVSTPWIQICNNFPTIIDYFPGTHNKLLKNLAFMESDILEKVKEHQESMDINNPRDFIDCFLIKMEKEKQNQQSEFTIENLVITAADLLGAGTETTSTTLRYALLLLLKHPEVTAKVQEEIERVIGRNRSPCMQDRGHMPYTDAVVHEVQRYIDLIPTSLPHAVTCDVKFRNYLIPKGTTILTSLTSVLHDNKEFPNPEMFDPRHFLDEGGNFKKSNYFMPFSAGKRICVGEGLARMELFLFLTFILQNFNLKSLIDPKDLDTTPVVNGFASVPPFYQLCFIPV
In short: as §1

[6] = KB-3-1 P-gp reporter qHTS against the NCATS DSHEA and TCM libraries (AID 1919975); further: 0% is about no effect
In short: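 Parental KB-3-1 cells, 500 cells/well, in DMEM with 10% FBS, exposed 72 h at 37 C to compounds in concentration-response. Viability read by CellTiter-Glo luminescence after 30 min at room temperature.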

[7] = biological target: Cytochrome P450 1A2 (Homo sapiens) (UniProt P05177); test: qHTS for inhibitors of CYPIA2 against the NCATS DSHEA and TCM libraries (AID 1919976);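 further: light from luciferin formed by CYP1A2 from a pro-luciferin substrate; on the % scale 0 is the no-effect control and ±100 the full control effect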
Chain of Cytochrome P450 1A2 (Homo sapiens) (P05177 whole entry, looked up): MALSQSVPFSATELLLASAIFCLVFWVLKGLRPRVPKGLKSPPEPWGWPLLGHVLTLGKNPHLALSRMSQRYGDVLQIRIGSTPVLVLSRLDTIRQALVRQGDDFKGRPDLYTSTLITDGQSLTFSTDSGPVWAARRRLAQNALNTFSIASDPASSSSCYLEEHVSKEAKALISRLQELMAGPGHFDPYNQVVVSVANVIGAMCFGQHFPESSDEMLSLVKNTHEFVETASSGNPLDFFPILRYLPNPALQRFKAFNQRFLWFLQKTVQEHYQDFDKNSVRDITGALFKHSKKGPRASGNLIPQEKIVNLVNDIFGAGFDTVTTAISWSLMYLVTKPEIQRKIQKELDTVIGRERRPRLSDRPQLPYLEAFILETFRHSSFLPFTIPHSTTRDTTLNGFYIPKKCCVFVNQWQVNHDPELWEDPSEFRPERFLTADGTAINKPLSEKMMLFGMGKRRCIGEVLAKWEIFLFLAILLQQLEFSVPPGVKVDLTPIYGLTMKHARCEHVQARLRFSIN
In short: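 In this quantitative HTS, inhibition of recombinant human CYP1A2 was measured as loss of luciferin-derived luminescence. Turnover ran 30-45 min at RT after NADPH regeneration solution was added.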

[8] = qHTS Counterscreen for compound interference against the NCATS DSHEA and TCM libraries (AID 1919978); conditions: firefly luciferase detection reagent interference, luminescence;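 further: compounds preincubated with 1 µM D-luciferin or buffer before detection reagent; % of control where 0% means no effect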
In short: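 Firefly luciferase detection reagent was added after compounds (19.5 nM–39.8 uM final) had been incubated 15 min at room temperature with 1 uM D-luciferin or with 100 mM phosphate buffer alone. Luminescence was read after 30 min at room temperature.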

[9] = Dual reporter qHTS for agonist of Pregnane X Receptor (hPXR) against the NCATS DSHEA and TCM libraries: Fluorescence readout (AID 1920058); further: 0% is about no effect
In short: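 Measures viability of the PXR reporter HepG2 line by protease-substrate fluorescence (405/540 nm), taken 1 h after CellTiter-Fluor addition. Substances are tested as concentration series over a ~24 h exposure, with rifampicin as agonist control.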

[10] = biological target: Nuclear receptor subfamily 1 group I member 2 (Homo sapiens) (UniProt O75469); test: Dual reporter qHTS for agonist of Pregnane X Receptor (hPXR) against the NCATS DSHEA and TCM libraries: Luminescence readout (AID 1920059); further: potency means the concentration at half of the fitted maximal effect
Chain of Nuclear receptor subfamily 1 group I member 2 (Homo sapiens) (O75469 whole entry, looked up): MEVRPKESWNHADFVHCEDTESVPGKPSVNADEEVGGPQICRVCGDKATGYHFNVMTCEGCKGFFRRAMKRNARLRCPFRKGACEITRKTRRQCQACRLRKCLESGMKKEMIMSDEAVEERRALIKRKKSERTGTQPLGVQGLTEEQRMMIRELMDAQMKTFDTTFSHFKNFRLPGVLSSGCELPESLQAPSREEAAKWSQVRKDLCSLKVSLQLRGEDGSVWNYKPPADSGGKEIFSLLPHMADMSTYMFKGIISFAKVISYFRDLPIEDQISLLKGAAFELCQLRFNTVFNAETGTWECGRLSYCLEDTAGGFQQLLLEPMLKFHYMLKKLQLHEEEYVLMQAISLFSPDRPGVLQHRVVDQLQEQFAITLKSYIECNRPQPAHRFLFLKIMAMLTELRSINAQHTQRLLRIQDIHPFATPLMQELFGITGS
In short: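 hPXR-Luc HepG2 cells, 2000/well in 5% charcoal-stripped FBS medium, attached 5 h, then exposed 24 h at 37C to compounds. Viability by CellTiter-Fluor, then luciferase luminescence with ONE-Glo.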

[11] = biological target: Nuclear receptor subfamily 1 group I member 2 (Homo sapiens) (UniProt O75469); test: Dual reporter qHTS for antagonist of Pregnane X Receptor (hPXR) against the NCATS DSHEA and TCM libraries: Luminescence Readout (AID 1920060); further: 0% is about no effect
In short: (§2)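 Rifampicin-stimulated (2 uM final) hPXR-luciferase HepG2 cells were treated for 24 h with DSNP/TCM substances. Viability came from CellTiter-Fluor fluorescence, reporter activity from ONE-Glo luminescence.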

[12] = Dual reporter qHTS for antagonist of Pregnane X Receptor (hPXR) against the NCATS DSHEA and TCM libraries: Fluorescence Readout (AID 1920061); further: 0% is about no effect
In short: as §2

[13] = qHTS drug screen for cell cycle checkpoint inhibitors in PARPi-resistant BRCA-mutant ovarian cancer cell lines. (AID 1963452; calls by dose curve); conditions: PEO1/OlaR viability, CellTiter-Glo luminescence, 96 h, stronger effect = lower value
In short: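 PEO1, PEO4 and PEO1/OlaR ovarian cancer cells, 600 per well, exposed 96 h at 37C to a dilution series. Viability read by CellTiter-Glo luminescence, normalized to DMSO and empty wells; activity summarized as Z-AUC.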

[14] = tested on: Nanoluciferase (engineered Oplophorus gracilirostris luciferase); test: Primary Nanoluciferase (NLuc) qHTS assay for identification of artifact compounds. (AID 1845222);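 further: NLuc secreted into diluted conditioned medium of S16 cells; 0% = DMSO and -100% = no enzyme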
In short: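 S16 cell supernatant NLuc, 1:55; cpds qHTS; 15 min RT dark; Nano-Glo substrate 1:100, 5 min; luminescence; Hill fit of % inhibition.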

[15] = biological target: Cytochrome P450 3A4 (Homo sapiens) (UniProt P08684); test: qHTS for inhibitors of CYP3A4 against the NCATS DSHEA and TCM libraries (AID 1919971);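 further: on the % scale 0 is the no-effect control and ±100 the full control effect; inhibition lowers luminescence from luciferin made by CYP3A4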
Chain of Cytochrome P450 3A4 (Homo sapiens) (P08684 whole entry, looked up): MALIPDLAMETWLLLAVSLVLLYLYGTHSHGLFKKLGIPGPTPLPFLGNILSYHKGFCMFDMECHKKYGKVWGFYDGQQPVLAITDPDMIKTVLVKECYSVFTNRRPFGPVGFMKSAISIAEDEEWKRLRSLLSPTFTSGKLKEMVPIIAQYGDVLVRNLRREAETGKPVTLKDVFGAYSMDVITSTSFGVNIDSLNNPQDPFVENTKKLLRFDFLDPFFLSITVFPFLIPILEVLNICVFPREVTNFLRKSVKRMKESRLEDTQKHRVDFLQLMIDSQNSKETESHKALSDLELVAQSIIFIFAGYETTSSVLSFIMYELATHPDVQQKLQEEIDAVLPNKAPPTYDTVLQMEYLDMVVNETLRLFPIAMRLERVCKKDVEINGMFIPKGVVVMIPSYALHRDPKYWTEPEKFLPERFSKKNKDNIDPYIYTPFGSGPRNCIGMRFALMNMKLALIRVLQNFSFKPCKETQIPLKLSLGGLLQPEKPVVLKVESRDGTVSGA
In short: as §1

[16] = qHTS profiling for inhibitors of Plasmodium falciparum proliferation (AID 504749);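 further: 0% = DMSO vehicle and full inhibition = artemisinin control; nearly all actives have a fitted effect of over 60% in size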; conditions: P. falciparum in erythrocytes, SYBR Green DNA, 72 h, at 28.7 µM (top of the series)
In short: (§3)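 Readout was DNA-dye fluorescence from lysed cultures, ex 485/em 535 nm. Parasitized red cells had grown 72 h with compound; data scaled between 0.29 uM artemisinin and DMSO wells and corrected using vehicle-only plates.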

3D7 = test: as above; conditions: P. falciparum in erythrocytes, SYBR Green DNA, 72 h; series mostly up to 28.7 µM
In short: as §3

7G8 = test: as above; conditions: P. falciparum in erythrocytes, SYBR Green DNA, 72 h; series mostly up to 28.7 µM
In short: as §3

[17] = measured here: PEO1 parental Z-AUC

CCCC(=O)Nc1c(I)cc(I)c(CC(CC)C(=O)O)c1I (stereo not given)
inactive: Potency [1] | Potency [2]

NC[C@@H]1O[C@H](O[C@H]2[C@@H](O)[C@H](O[C@@H]3[C@@H](O)[C@H](N)C[C@H](N)[C@H]3O[C@H]3O[C@H](CO)[C@@H](O)[C@H](O)[C@H]3N)O[C@@H]2CO)[C@H](N)[C@@H](O)[C@@H]1O
inactive: outcome [1] inactive [at 0.4 µM] | outcome [2] inactive [at 0.409 µM]

CO/N=C(\C(=O)N[C@@H]1C(=O)N2C(C(=O)O)=C(C[N+]3(C)CCCC3)CS[C@H]12)c1csc(N)n1
active: Potency [1] 11.4 µM | Potency [2] 17.8 µM

Cc1c(O)c(=O)ccn1C
inactive: Potency [1] | Potency [2]

CO[C@@]1(NC(=O)C2SC(=C(C(N)=O)C(=O)O)S2)C(=O)N2C(C(=O)O)=C(CSc3nnnn3C)CS[C@@H]21 (stereo not given in full)
active: Potency [1] 10.1 µM | Potency [2] 17.8 µM

C=C1CC[C@H](O)C/C1=C\C=C1/CCC[C@]2(C)[C@@H]([C@H](C)CCCC(C)C)CC[C@@H]12
inactive: outcome [3] | Potency [1] | Potency [2] | outcome [6] | Potency [7] | max response [8] 0.0382% | outcome [9] | outcome [11] | outcome [12]
active: Potency [4] 25.1 µM | Potency [5] 25.1 µM | Potency [10] 31.6 µM

NC(=O)c1ccc[n+]([C@@H]2O[C@H](COP(=O)([O-])OP(=O)(O)OC[C@H]3O[C@@H](n4cnc5c(N)ncnc54)[C@H](O)[C@@H]3O)[C@@H](O)[C@H]2O)c1
inactive: Potency [1] | Potency [2]

CCCC1C(=O)N2C(N(C)C)=Nc3ccc(C)cc3N2C1=O (stereo not given)
inactive: Potency [1]

Oc1ccc(/C=C/c2cc(O)cc(O)c2)cc1
1.04: Z-AUC [13, 17]
0.679: Z-AUC ([13]; measured here: PEO4 Z-AUC)
active: Potency [10] 31.6 µM
inactive: outcome [3] | Potency [1] | Potency [2] | outcome [6] | max response [8] -1.38% | outcome [9] | outcome [11] | outcome [12] | Z-AUC [13] 0.778

CC(C)=CCC/C(C)=C/CC/C(C)=C/CC/C(C)=C/CC1=C(C)C(=O)c2ccccc2C1=O
inactive: outcome [3] | Potency [1] | Potency [7] | max response [8] -2.14% | outcome [9] | outcome [11] | outcome [12]
active: Potency [4] 14.1 µM

CC(=O)Nc1c(I)c(C(=O)N[C@H]2C(O)O[C@H](CO)[C@@H](O)[C@@H]2O)c(I)c(N(C)C(C)=O)c1I (stereo not given in full)
inactive: Potency [1] | Potency [2]

C=C1CC[C@H](O)CC1=C/C=C1\CCC[C@]2(C)[C@@H]([C@H](C)/C=C/[C@H](C)C(C)C)CC[C@@H]12
inactive: outcome [3] | Potency [1] | Potency [2] | outcome [14] | outcome [6] | Potency [7] | max response [8] -0.883% | outcome [9] | outcome [11] | outcome [12]
active: Potency [5] 12.6 µM

CC(C)=CCC/C(C)=C/C=C/C(C)=C/C=C/C(C)=C/C=C/C=C(C)/C=C/C=C(C)/C=C/C=C(\C)CCC=C(C)C
inactive: outcome [3] | Potency [1] | Potency [2] | outcome [15] | Potency [4] | Potency [5] | outcome [6] | Potency [7] | max response [8] 0.511% | outcome [9] | Potency [10] | outcome [11] | outcome [12] | activity, negative = inhibition ([16]; parasite line A) -19% | activity, negative = inhibition ([16]; parasite line B) -16%

Nc1nc(/C(=C/CC(=O)O)C(=O)N[C@@H]2C(=O)N3C(C(=O)O)=CCS[C@H]23)cs1
active: Potency [1] 9.04 µM

CC1=C(/C=C/C(C)=C/C=C/C(C)=C/C=C/C=C(C)/C=C/C=C(C)/C=C/C2=C(C)C[C@@H](O)CC2(C)C)C(C)(C)C[C@H](O)C1
inactive: Potency [1] | Potency [2]

CC(C)(C)NCC(O)CSc1nc(-c2ccc(C(N)=O)s2)cs1 (stereo not given)
active: Potency [1] 22.7 µM | Potency [2] 12.6 µM

CCOC(=O)[C@H](CS)NCCN[C@@H](CS)C(=O)OCC
active: Potency [1] 22.7 µM

CC1(C)[C@@H]2CC[C@@]1(C)[C@H](OC(=O)CSC#N)C2
inactive: Potency [1] | Potency [2]

COC1=C(OC)C(=O)C(C/C=C(\C)CC/C=C(\C)CC/C=C(\C)CC/C=C(\C)CC/C=C(\C)CC/C=C(\C)CC/C=C(\C)CC/C=C(\C)CC/C=C(\C)CCC=C(C)C)=C(C)C1=O
inactive: outcome [3] | Potency [1] | Potency [2] | outcome [15] | Potency [4] | Potency [5] | outcome [6] | max response [8] 5.89% | outcome [9] | Potency [10] | outcome [11] | outcome [12] | Z-AUC [13] -0.238 | activity, negative = inhibition ([16]; parasite line A) -2.4% | activity, negative = inhibition ([16]; parasite line B) 5.89% | Potency (3D7) | Potency (7G8)
0.209: Z-AUC ([13]; measured here: PEO4 Z-AUC)
-0.0279: Z-AUC [13, 17]
